Assay outcomes from PubChem BioAssay.
GSH fluor: compound fluoresces at 488/530 nm on GSH beads; GSH beads flow cytometry, compound fluorescence 488/530 nm; hits give high values; fluorescence (KMESF) at 10 µM; 190,000 tested, 0.25% active; AID 1776; in the data active = fluorescence above about 89;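 note: glutathione beads carrying GST-tagged Bcl family fusion proteins plus one bare bead set; values are compound well signal with DMSO vehicle wells as background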
RGS7-Gao: regulators of human RGS7-Galphao interaction; P09471; Multiplexed bead flow cytometry, RGS7-Galphao binding; actives lie on both sides; binding response (% of control), % at 10 µM; 220,000 tested, 0.35% active; AID 1439; in the data active = binding response below about 49% or above about 150%; inconclusive = no clear call, values can overlap the other calls; inactive = in between;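 note: fluorescent Galphao held in activated GDP-AlF4 state binding bead-coupled RGS7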
Target sequence (P09471 whole entry, looked up): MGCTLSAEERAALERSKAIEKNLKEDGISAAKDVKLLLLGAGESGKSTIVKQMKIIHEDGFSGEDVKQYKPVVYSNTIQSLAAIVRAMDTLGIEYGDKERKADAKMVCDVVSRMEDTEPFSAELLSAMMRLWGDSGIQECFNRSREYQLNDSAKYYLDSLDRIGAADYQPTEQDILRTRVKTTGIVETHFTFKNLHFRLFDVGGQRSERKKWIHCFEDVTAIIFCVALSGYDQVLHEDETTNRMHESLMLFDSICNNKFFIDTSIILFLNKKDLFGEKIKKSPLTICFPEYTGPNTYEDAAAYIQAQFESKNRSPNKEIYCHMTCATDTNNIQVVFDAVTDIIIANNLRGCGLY
RGS4-Gao reg: modulates binding of RGS4 to human Galphao. AID 1415. binding response (% of control), % at 10 µM. 220,000 tested, 0.33% active. Multiplexed bead flow cytometry; actives lie on both sides. P09471; in the data active = binding response below about 49% or above about 150%; inactive = in between;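 note: fluorescent Galphao activated with aluminum fluoride binding bead-coupled RGS4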
RGS8-Gao reg: modulates binding of RGS8 to human Galphao. response (percent of control binding), % at 10 µM. AID 1423. 220,000 tested, 0.34% active. multiplexed bead flow cytometry; actives lie on both sides; in the data active = response below about 60% or above about 140%; inactive = in between;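 note: Galphao activated as the GDP aluminium fluoride complex binding bead-coupled RGS8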
Avidin fluor: compound fluoresces at 488/530 nm on avidin beads; fluorescence (KMESF) at 10 µM; 220,000 tested, 0.38% active; compound fluorescence 488/530 nm, flow cytometry; hits give high values; in the data active = fluorescence above about 47
RGS16-Gao: regulators of human RGS16-Galphao interaction; 220,000 tested, 0.38% active; bead-based flow cytometry RGS16-Galphao binding, fluorescence; actives lie on both sides; binding response (% of control), % at 10 µM; AID 1441; O15492+P09471; call rule not given here;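 note: Galphao activated by GDP with aluminum fluoride before binding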
Target sequence (O15492 whole entry, looked up): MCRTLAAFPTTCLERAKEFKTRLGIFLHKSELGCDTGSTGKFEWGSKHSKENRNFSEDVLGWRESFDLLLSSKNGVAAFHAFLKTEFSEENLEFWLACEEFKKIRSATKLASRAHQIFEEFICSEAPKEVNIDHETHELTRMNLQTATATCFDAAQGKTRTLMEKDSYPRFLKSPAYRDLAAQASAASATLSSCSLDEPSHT
Target sequence (P09471 whole entry, looked up): as the sequence (P09471 whole entry, looked up) above
Active calls of the source: *; ? = inconclusive; · = no result given. Sampled rows, rich in hits. Any-hit rate of the full collection: about 1.2%.

SMILES | GSH fluor | RGS7-Gao | RGS4-Gao reg | RGS8-Gao reg | Avidin fluor | RGS16-Gao
CCCCNC(=O)COC(=O)CCC(=O)c1ccc(F)cc1 | 266* | 103 | 103 | 101 | 8 | 104
Cc1occc1-c1nnc(SCCCC(=O)c2ccc(F)cc2)n1C | 259* | 95 | 96 | 100 | 8 | 93
O=C(COc1ncnc2ccccc12)N1CCN(S(=O)(=O)c2ccc(Cl)cc2)CC1 | 264* | 102 | 98 | 100 | 9 | 102
CCC1(CC)Cc2ccccc2C(N)=C1C#N | 27 | 112 | 102 | 102 | 63* | 101
CCCCN(C)C(=O)c1nc2ccccn2c1CN1CCSCC1 | 54 | 98 | 104 | 102 | 10 | 102
CC(=O)Nc1ccc(S(=O)(=O)N2CCOCC2)cc1 | 140* | 80 | 78 | 95 | 4 | 88
Cc1cc(C)n(C(=O)c2c([N+](=O)[O-])c(C)nn2C)n1 | 150* | 96 | 93 | 99 | 6 | 98
Cc1cc(N2CCCCC2)nc(N2CCOCC2)n1 | 35 | 125 | 110 | 106 | 111* | 109
CSc1ccc(NC(=O)NCc2ccccc2)cc1 | · | ? | 107 | 104 | 8 | 101
CCc1c(C)sc(NC(=O)c2cccs2)c1C(=O)OC(C)C | 28 | 100 | 100 | 101 | 11 | 99
O=C(CSc1cccc(C(F)(F)F)c1)Nc1ccc(Cl)cc1Cl | 27 | 98 | 96 | 100 | 8 | 95
COc1cccc(CC2(CO)CCCN(CC3=Cc4cc(Cl)ccc4OC3)C2)c1 (centres undefined) | 9 | 105 | 100 | 99 | 9 | 101
Cc1ccc(-c2cc(C(F)(F)F)c(C#N)c(=O)[nH]2)cc1 | 12 | 100 | 101 | 104 | 5 | 104
CC(C)(C)c1ccc(-c2noc(-c3ccno3)n2)cc1 | · | ? | 98 | 99 | 4 | 98
O=c1c2ccccc2nnn1COc1cccc(Cl)c1 | 11 | ? | 102 | 100 | 11 | 102
CCOC(=O)NC(CC(=O)O)c1ccc(OC)c(OC)c1 (centres undefined) | 259* | 102 | 106 | 102 | 8 | 104
Cc1ccc(NC(=O)c2cccc3c2-c2ccccc2C3=O)cc1C | 21 | 102 | 101 | 100 | 15 | 98
Cc1cc2c(cc1C)-c1nnc(-c3ccc4ccccc4n3)n1C(C)(C)C2 | 10 | 94 | 93 | 95 | 18 | 95
Cc1cccc(C(=O)NC(NCc2ccco2)C(Cl)(Cl)Cl)c1 (centres undefined) | 26 | 44* | 49* | 57* | 2 | 42
CCSc1nnc(NC(=O)CSc2nc3c(c(=O)n2-c2ccccc2)SCC3)s1 | 147* | 102 | 100 | 103 | 7 | 106
CCCCc1ccc(-n2c(Cc3cccs3)n[nH]c2=S)cc1 | 18 | 104 | 102 | 96 | 6 | 99
C/C=N\NC(=O)CNC(=O)CNC(=O)c1ccccc1 | 13 | ? | 99 | 99 | 12 | 97
O=C(Nc1cccc2ccccc12)NC1CCS(=O)(=O)C1 (centres undefined) | 17 | 128 | 96 | 100 | 58* | 116
COc1ccc(C(CC(=O)Nc2nccs2)n2cccc2)cc1 (centres undefined) | 12 | 107 | 105 | 102 | 49* | 101
CC(=O)NNC(=S)NCCc1ccccc1 | 12 | 135 | 106 | 101 | 96* | 110
SMILES | GSH fluor | RGS7-Gao | RGS4-Gao reg | RGS8-Gao reg | Avidin fluor | RGS16-Gao
CC(C)(C)c1ccc(OCCCC(=O)Nc2ccc(S(N)(=O)=O)cc2)cc1 | 12 | 102 | 100 | 103 | 4 | 96
Cc1cccc(NC(=O)c2ccccc2-c2ccccc2)c1 | 17 | ? | 97 | 99 | 9 | 98
COc1ccccc1NC(=O)N1CCCC1C(=O)NC12CC3CC(CC(C3)C1)C2 (centres undefined) | 280* | 105 | 101 | 101 | 8 | 104
CCCn1nnc(NC(=O)c2cccc(OCC(C)C)c2)n1 | 264* | 104 | 101 | 101 | 7 | 102
CCOCCNC(=O)c1ccccc1C(=O)NCCOCC | 9 | 99 | 110 | 102 | 16 | 123
CCc1nnc(SCc2ccc(C(=O)OC)o2)n1N | 258* | 100 | 101 | 98 | 7 | 104
COc1ccccc1CNC(=O)C1CC(c2ccccc2[N+](=O)[O-])=NO1 (centres undefined) | 11 | 107 | 99 | 99 | 49* | 102
COc1ccc2ccccc2c1CN1CCN(Cc2ccccc2)CC1 | 11 | 100 | 102 | 101 | 8 | 100
COc1ccc(S(=O)(=O)NCC2CCC(C(=O)NCC(OC)OC)CC2)cc1 (centres undefined) | 15 | 102 | 98 | 100 | 7 | 107
COc1ccc(Cn2c(=O)[nH]c3cc(C(=O)NCc4ccc5c(c4)OCO5)ccc3c2=O)cc1 | 19 | 109 | 102 | 100 | 65* | 106
CC(=O)Nc1cccc(C(=O)Nc2cccnc2)c1 | 16 | 102 | 99 | 101 | 8 | 100
Cc1c(N=Cc2c(O)n(Cc3ccco3)c(=O)c3ccccc23)c(=O)n(-c2ccccc2)n1C | 136* | 100 | 99 | 101 | 4 | 102
CCCC(=O)OCC(=O)Nc1cc(C(C)(C)C)nn1-c1ccccc1 | 91* | 112 | 118 | 103 | 14 | 118
CC(C)(C)C1CCC(=NNC(=O)CN(c2ccccc2)S(=O)(=O)c2ccccc2[N+](=O)[O-])CC1 (centres undefined) | 20 | 128 | 145 | 101 | 53* | 103
Cc1ccnc2nc(C(=O)N3CCN(c4ccc(F)cc4)CC3)nn12 | 249* | 97 | 97 | 95 | 5 | 58
Cc1cccc(NC(=O)c2sc3nc(-c4ccccc4)cn3c2C)n1 | 22 | 101 | 102 | 100 | 9 | 92
CS(=O)(=O)N1CCN(c2ccccc2NC(=O)c2cccs2)CC1 | 10 | 98 | 98 | 99 | 47* | 98
CC(C(=O)OCc1nnc(-c2ccccc2)o1)N1C(=O)c2ccccc2C1=O (centres undefined) | 263* | 112 | 111 | 107 | 7 | 119
Cc1nc2ccccc2c(=O)n1NC(=O)c1ccccc1[N+](=O)[O-] | 22 | 114 | 102 | 104 | 49* | 106
COc1ccc(C(O)c2coc3ccc(O)c(CN(C)C)c23)cc1 (centres undefined) | 16 | 115 | 103 | 99 | 83* | 92
CC(C)=NNC1=NC(C)(C)Cc2ccccc21 | · | ? | 93 | 103 | 5 | 102
O=C(CN1CCOCC1)Nc1ccccc1-c1ccccc1 | 20 | 87 | 88 | 91 | 5 | 86
